Several values for one entry are separate records, joined by “and”; a condition that tells them apart may be missing. Equal values may be shown once. About 83,000 compounds went through this panel and 20% of them were active in at least one assay; those are over-represented in the sample as a whole.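 Assay: single dose, 48 h. Readout: percent growth (0 = no net growth; negative = cell death). Active: <10.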 Activity calls are given as the source filed them.

The test system of the assay is HL-60(TB) leukemia. As to the kind of experiment: NCI-60 one-dose screen, 48 h (100 = growth as untreated, 0 = no growth, -100 = all killed). The settings on record: 10 µM unless noted.
On to `Cc1ccc(-c2cc(O)c(-c3ccc(C)cc3C)cc2O)c(C)c1`, for which the growth was 21.2% (inactive).
As for `CCN(CC)CCNc1cc(-c2cccc(OC(F)(F)F)c2)nc2ccc(N3CCCC3)cc12`, the growth is -55.4% (active) and -26.1% (active) and 12.6% (inactive).
For the compound `CC1(C)c2[nH]c3ccccc3c2C[C@]2(C)[C@H]3CC=C4[C@@H]5C[C@@](C)(C(N)=O)CC[C@]5(C)CC[C@@]4(C)[C@]3(C)CC[C@@H]12`, the growth was 55.8% (inactive).
Consider `C=C[C@@H]1C[C@@H]2Cc3cc(Cl)ccc3N1O2`, for which the growth is 13.8% (inactive).
For the compound `CN1C(=O)N(C)C2C1NN=c1s/c(=C\c3c[nH]c4ccccc34)c(=O)n12` (centres undefined), the growth was -34.1% (active).
For the compound `COc1cc(C(=O)NN=C2c3ccccc3-c3ccccc32)cc(OC)c1OC`, the growth is 11.4% (inactive).
Take `O=S(=O)(Nc1ccc(F)c(Cl)c1)c1ccc(-c2cnc(C3CC3)o2)cc1`: the growth is 8.62% (active).
Under `COC(=O)CCCCCCN=Cc1c(O)c(O)c(C(C)C)c2cc(C)c(-c3c(C)cc4c(C(C)C)c(O)c(O)c(C=NCCCCCCC(=O)OC)c4c3O)c(O)c12` stands 16.6% (inactive); under `N=C(N)c1ccc(-c2ccc(/C=C/c3ccccc3)s2)cc1`, -39.5% (active).
Take `Cc1ccc(S(=O)(=O)Nc2ccc(-c3cc(-c4cccc(F)c4)c(C#N)c(N)n3)cc2)cc1`: the growth is -14.9% (active).
Under `CC(C)(C)c1cnc(CSc2cnc(NC(=O)C3CCNCC3)s2)o1` stands -40.4% (active).
Consider `C#CCn1c(-c2cccc(OCCCCl)c2)nc2c1c(=O)n(C)c(=O)n2C`, for which the growth is -15.7% (active).
On to `OCc1n(Cc2ccc3ccccc3c2)cc[n+]1Cc1ccc2ccccc2c1`, for which the growth was 6.82% (active).
Take `CCCCCCCCCCCCCCCCNC(=O)Nc1ccc2ccccc2c1`: the growth is 95% (inactive).
Under `CCc1ccccc1-n1c(-c2ccc(Cl)cc2)cc(-c2ccc(OC)cc2)c(C#N)c1=O` stands 68.8% (inactive).
Regarding `O=C1OC(c2ccc(-c3ccccc3)cc2)=C/C1=C/c1cccs1`, the growth was 75% (inactive).
To `Nc1c(C(=O)Nc2cccc3ccccc23)sc2nc3c(cc12)C(=O)CCC3` belongs 3.95% (active).
For the compound `Cc1ccc(-c2nc3nc(-c4ccccc4)nc(N4CCNCC4)c3o2)cc1`, the growth was -68.4% (active).
Under `C/C(O)=C(/C=N\C(=S)Nc1ccc(S(=O)(=O)Nc2nccs2)cc1)C(=O)Nc1ccccc1C` stands 105% (inactive); under `CNc1cc(-c2cccc(OC(F)(F)F)c2)nc2ccc(N3CCCC3)cc12`, -43% (active) and -44.1% (active) and 1.92% (active); under `CC1(CO)CCCC12OCCO2` (centres undefined), 105% (inactive).
To `O=C1Nc2ccccc2/C1=C\c1nc(-c2ccccc2F)n2ccccc12` belongs 73.4% (inactive); to `O=C(O)C1CSCN1` (centres undefined), 80.4% (inactive) and 83.9% (inactive); to `C[N+]1(CCCCC[N+]2(C)CCCC2)CCCC1`, 110% (inactive).
To `Cc1ccc2nc3c(n2c1)C(=O)C(=O)c1ccccc1-3` belongs -59.1% (active).
In the case of `O=C(Nc1ccc(-n2ccc3c(NC(=O)c4ccccc4)nccc32)cc1)Nc1cccc(C(F)(F)F)c1`, the growth is 63.8% (inactive).
Take `COc1cc(C2CC(c3cccc(Nc4ccncc4)c3)=NN2c2ccc(Cl)cc2)cc(OC)c1OC` (centres undefined): the growth is -45.2% (active).
Under `CC1(C)Cc2c(cn(Cc3ccccc3)c2-c2ccccc2)-c2oncc21` stands 85.7% (inactive); under `COC(=O)c1cc(=O)nc(N/N=C/c2ccco2)s1`, 116% (inactive).
Under `O=C(/C=C/c1ccc(Cl)cc1)c1cccc(Nc2nc(Nc3ccccc3)nc(Nc3ccccc3)n2)c1` stands 95.9% (inactive).
To `Nc1n[nH]c(-c2cc(Cl)ccc2O)c1-c1ccccc1` belongs 69.8% (inactive); to `COc1nccnn1`, 185% (inactive); to `COc1cnc2c(c1)C(=O)c1c-2n(CCCN2CCNCC2)c(=O)c2cc(F)ccc12`, -25% (active).
On to `COC(=O)c1ccccc1Br`, for which the growth is 76.5% (inactive).
As for `Cc1ccc(-c2cc(-c3cccc(Nc4ccnc5cc(Cl)ccc45)c3)nc3nc(N)[nH]c(=O)c23)cc1`, the growth is 58% (inactive).
Under `COc1cc(NC(=O)C#Cc2ccccc2)c(OC)cc1Cl` stands 42.7% (inactive); under `FC(F)(F)c1ccc(-c2cnc(-c3nn[nH]n3)nc2NC2CCCCCC2)cc1`, 31.1% [50 µM] (inactive); under `CCOC(=O)Nc1ccc(-c2nc(-c3cccc(OCCN4CCOCC4)c3)c(-c3ccnc(Br)c3)[nH]2)cc1`, -23.2% (active).
As for `Cc1ccc(NC(=O)c2ccc(CN3CC[C@H](N(C)C)C3)c(C(F)(F)F)c2)cc1Nc1nccc(-c2cncnc2)n1`, the growth is -51.3% (active).

Source of the values: PubChem BioAssay (NCI).
